# This is a sample that favours compounds with a hit; in the whole collection about 4.2% have one here.
# Wnt bcat act: Wnt/beta-catenin pathway activators, primary screen, cell-based, plate reader, single point; Wnt/beta-catenin reporter cell assay, activator; activation, % at 9.35 µM; 300,000 compounds, 1.2% hits; in the data active = activation above about 30%, passing the limit was not always enough; inconclusive = no clear call, values can overlap the other calls;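 also: 0% = neutral control wells and 100% = positive control wells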
# GAA850 FXN act: FXN promoter activators, primary screen, cell-based, luciferase luminescence, HEK293 lucGAA850; 360,000 compounds, 0.56% hits; HEK293 lucGAA850 FXN promoter luciferase reporter, 24 h; percent of 10 µM SAHA response; activation, % at 6 µM; AID 540364, 2011;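 active = activation above the average of all compounds screened plus 3 SD, cutoff fixed separately per campaign, cut at about 7.5% in these data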;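 also: 0% = DMSO wells and 100% = 10 µM SAHA wells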
# AHR act: AHR activators, primary screen, cell-based, luminescence, luciferase reporter, human | AHR-responsive luciferase reporter cells | activation, % at 5 µM | Aryl hydrocarbon receptor (Homo sapiens), P35869 | 320,000 compounds, 2.5% hits; in the data active = activation above about 47%;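 also: 0% = vehicle wells and 100% = reference agonist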
# Target sequence (P35869 whole entry, looked up): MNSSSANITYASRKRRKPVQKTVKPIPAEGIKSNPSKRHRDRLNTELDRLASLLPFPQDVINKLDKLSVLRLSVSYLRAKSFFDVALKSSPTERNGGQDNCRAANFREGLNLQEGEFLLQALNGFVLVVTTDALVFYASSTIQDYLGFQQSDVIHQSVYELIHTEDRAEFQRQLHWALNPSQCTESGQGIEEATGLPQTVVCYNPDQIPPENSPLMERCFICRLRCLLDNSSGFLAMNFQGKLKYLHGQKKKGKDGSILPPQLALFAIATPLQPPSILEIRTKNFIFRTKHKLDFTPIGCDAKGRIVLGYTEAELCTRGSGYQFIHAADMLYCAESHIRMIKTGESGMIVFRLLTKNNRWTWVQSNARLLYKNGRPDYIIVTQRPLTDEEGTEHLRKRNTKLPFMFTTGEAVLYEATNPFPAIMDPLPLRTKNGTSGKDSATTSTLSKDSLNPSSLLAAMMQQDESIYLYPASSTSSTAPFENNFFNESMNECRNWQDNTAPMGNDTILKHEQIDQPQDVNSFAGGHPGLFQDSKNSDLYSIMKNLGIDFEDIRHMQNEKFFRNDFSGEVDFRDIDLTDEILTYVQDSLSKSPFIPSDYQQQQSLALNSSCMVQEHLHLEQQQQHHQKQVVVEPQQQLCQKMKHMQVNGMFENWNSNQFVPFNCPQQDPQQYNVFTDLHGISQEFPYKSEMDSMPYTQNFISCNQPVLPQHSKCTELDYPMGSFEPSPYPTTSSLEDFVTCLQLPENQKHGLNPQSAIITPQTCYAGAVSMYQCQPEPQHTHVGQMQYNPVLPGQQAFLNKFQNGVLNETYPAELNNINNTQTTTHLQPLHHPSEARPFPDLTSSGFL
# MITF act: activators of MITF-driven TRPM1 promoter reporter, primary screen, cell-based, SK-MEL-5, luciferase, single point. SK-MEL-5 TRPM1-promoter luciferase, 24 h; % of positive control, neutral wells = 0. activation, % at 12.5 µM. 300,000 compounds, 0.75% hits. AID 588334, 2011;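 active = mean activation of at least 80% with every replicate also reaching 80%; inconclusive = mean reaches 80% but some replicate falls short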;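 also: 0% = neutral control wells and 100% = parthenolide positive control wells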
# esBAF inh: Bmi1 luciferase reporter increase in mESCs, primary screen, esBAF inhibitor project, mouse ES cells, Bmi1 luciferase knock-in, single point; 24 h; 100% = twice the neutral-well signal; AID 602393, 2012; reporter increase, % at 12.5 µM; 350,000 compounds, 2% hits; in the data active = activation above about 40%; inconclusive = no clear call, values can overlap the other calls;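 also: 0% = median of the plate's neutral control wells and 100% = double that signal; a rise in the Bmi1 reporter signal indicates esBAF inhibition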
# The depositor's hits bear a star; ? = inconclusive; / = not tested or not shown.
SMILES,Wnt bcat act,GAA850 FXN act,AHR act,MITF act,esBAF inh
O=C(N(c1ccccn1)c1ccccn1)C12CC3CC(CC(C3)C1)C2,-1.0,7.2,6.8,-7.0,/
Cc1cc(C)c(NC(=O)c2ccc3nccnc3c2)c(C)c1,-3.0,-3.2,/,20.8,-14.3
Nc1c2c(nc3ccccc13)N(C1CCCCC1)CC2,-3.5,2.8,35.7,30.8,-6.6
N#CCOc1ccccc1/C=C/c1nc2ccccc2c(=O)[nH]1,4.6,2.4,62.0*,59.9,28.5
CC(C)NC(=O)N(C)C[C@@H]1Oc2c(NS(C)(=O)=O)cccc2C(=O)N([C@H](C)CO)C[C@H]1C,/,/,/,/,-1.3
CCOc1ccc(C(=O)N(CC(=O)Nc2cccc(C)c2C)CC2CCCO2)cc1OC (stereo not drawn),51.5*,0.6,2.5,0.2,-8.0
CCCNC(=O)Nc1ccc2c(c1)C(=O)N(C)C[C@@H](OC)[C@@H](C)CN(Cc1cncnc1)[C@H](C)CO2,/,/,/,/,5.1
CCOc1ccc(CNc2nc3ccccc3n2C)cc1,14.8,6.2,8.4,33.4,15.1
c1cc(-c2cc3nc(NC4CCCCC4)ccn3n2)ccc1OCCN1CCOCC1,-2.3,-2.7,/,/,50.3*
Cc1cc(=O)n2[nH]c(N)c(N=Nc3ccccc3F)c2n1,-0.6,1.8,14.2,4.9,/
CC(C)[C@@H](C)NC(=O)N(C)C[C@H]1OCc2ccccc2-c2c(n(C)c3ccccc23)C(=O)N([C@H](C)CO)C[C@H]1C,/,/,/,/,5.1
O=C(NNC(=O)c1cccc2ccccc12)c1cccc(Cl)c1,-1.7,0.1,/,9.5,7.7
COCCNC(=O)C[C@H]1C=C[C@H](NS(=O)(=O)c2ccc(C)cc2)[C@H](CO)O1,/,/,/,/,-2.7
O=C(Nc1ccc(-c2csc(Nc3ccccc3)n2)cc1)c1ccccc1,1.2,-2.6,45.5,7.8,/
CC(C)NC(=O)N1CCCN(c2nc3ccc(Cl)cc3s2)CC1,30.8*,0.7,1.8,19.2,34.7
Cc1ccc(-c2cn(-c3ccccc3)c(SCC(=O)NC3CCS(=O)(=O)C3)n2)cc1C (stereo not drawn),-0.3,3.3,45.5,99.4*,/
O=C(COC(=O)c1ccccc1O)Nc1ccc2ccccc2c1,-3.8,2.7,8.2,2.6,20.6
Cc1nc(Nc2ccc3c(c2)OCCO3)c2oc3ccccc3c2n1,/,1.7,33.8,8.8,10.5
CCCOc1ccc2[nH]c(C(=O)N/N=C/c3cc(OC)c(OC)c(OC)c3)cc2c1,8.3,1.0,35.0,/,6.3
COc1ccc(NC(=O)CSc2nc(SC)ns2)cc1,?,4.1,5.4,108.2*,56.4*
O=C(OCC(=O)N1CCCCC1)c1cccs1,5.1,2.9,-1.0,83.5*,47.7*
CCOc1ccc(-c2csc(NC(=O)c3ccco3)n2)cc1,3.0,2.6,11.1,/,57.9*
O=C(Nc1nc2ccsc2c(=O)s1)c1ccco1,42.7*,2.5,-0.6,/,/
C[C@@H]1CN([C@H](C)CO)C(=O)c2cccc(NC(=O)C3CCCCC3)c2O[C@H]1CN(C)C(=O)Nc1cccc2ccccc12,/,/,/,/,4.4
COc1ccc(/C=N/NC(=O)CCn2c3ccccc3c3ccccc32)cc1O,/,-4.8,5.6,-2.0,7.2
SMILES,Wnt bcat act,GAA850 FXN act,AHR act,MITF act,esBAF inh
COC(=O)C[C@H]1CC[C@@H]2[C@@H](COc3ccc(NC(=O)c4cscn4)cc3C(=O)N2C)O1,/,/,/,/,7.5
Cc1cc(-c2ccccc2)n(-c2ccccc2)n1,10.4,2.5,8.2,/,51.3*
CCn1c(SCC(=O)Nc2cc(C)on2)nc2c(c1=O)SC(C)C2 (stereo not drawn),/,0.6,-0.7,-10.2,0.4
CC1=C(C(N)=O)C(c2cccs2)n2nc(-c3cccc(Cl)c3)nc2N1 (stereo not drawn),/,4.7,66.9*,/,-6.5
Cc1nc(N)c(C#N)c(-c2ccccc2Cl)c1C,-1.4,7.0,-1.6,-0.8,-1.2
Cc1noc(C)c1NC(=O)Nc1cccc2c1O[C@H](CN(C)Cc1ccc3c(c1)OCO3)[C@@H](C)CN([C@@H](C)CO)C2=O,/,/,/,/,2.2
CC(C)NC(=O)c1cc2c(=O)n3ccccc3nc2s1,3.6,-0.1,1.4,-11.0,4.8
Cc1cc(C)c2nc(NCc3ccccc3O)sc2c1,16.2,6.0,1.9,94.8*,44.8*
C[C@@H]1CN([C@H](C)CO)C(=O)c2cc(NS(C)(=O)=O)ccc2O[C@@H](C)CCCCO[C@H]1CN(C)S(=O)(=O)c1cccs1,/,/,/,/,0.4
CCOc1ccc(NC(=S)Nc2ccc3nsnc3c2)cc1,/,1.6,50.7*,23.5,/
CNC[C@H]1OCCCC[C@H](C)Oc2ccc(N(C)C)cc2C(=O)N([C@@H](C)CO)C[C@@H]1C,/,/,/,/,-1.4
Cc1ccnc(N/N=C/c2ccco2)n1,8.7,1.1,3.0,34.9,33.8
O=C1CCC(C(=O)OC(C(=O)c2c[nH]c3ccccc23)c2ccccc2)=NN1 (stereo not drawn),-2.8,1.6,4.9,-13.5,3.5
CCc1nc(NC(C)(C)C)c2cnn(-c3ccccc3)c2n1,26.9,7.0,18.1,?,73.5*
CC1CCN(C(=O)COC(=O)c2n[nH]c3ccccc23)CC1,/,6.3,1.2,65.9,57.6*
O=C1CN(C(=O)c2ccc(Br)o2)C(c2ccccc2)c2cc(Br)ccc2N1 (stereo not drawn),-3.8,0.3,70.5*,/,3.6
O=C(Nc1cccnc1)c1ccc(-c2ccccc2)cc1,-3.6,2.4,3.7,65.2,93.0*
C[C@@H]1CN([C@@H](C)CO)C(=O)c2cc(-c3ccccc3)cnc2O[C@@H]1CN(C)C(=O)Nc1ccccc1,/,/,/,/,-0.2
CC(=Nc1ccccc1)C1=C(O)CSC1=O,-1.1,1.7,6.1,1.0,46.0*
O=C(N/N=C/c1cccnc1)c1cccc(NC(=O)c2cccc(Br)c2)c1,4.4,-2.0,76.4*,6.1,9.9
COc1cccc(NC(=O)c2cccc(OC)c2OC)c1,21.0,2.9,34.0,/,34.5
COc1ccc(/C=N/Nc2nc(C)nc(N)n2)cc1,6.0,1.6,9.2,31.7,54.9*
CCCC(=O)Nc1ccc(C(=O)COC(=O)C2CC2)cc1,48.3*,2.2,0.4,72.9,38.6
COc1cc(C#Cc2c(-c3cncn3C)n(C)c3ccc(-c4cnc(OC)nc4)cc23)cc(OC)c1,3.6,2.3,51.1*,-14.1,-15.8
Cc1sc2nc(SCC(=O)N3CCCC3)[nH]c(=O)c2c1C,1.6,1.7,59.0*,5.9,-4.0
COc1ccc(-c2csc(NC(=O)/C(N=Nc3ccccc3)=C(\C)O)n2)cc1,/,/,48.3*,/,/
CNC[C@@H]1OCCCC[C@H](C)Oc2ccc(NS(=O)(=O)c3ccc(C)cc3)cc2C(=O)N([C@H](C)CO)C[C@H]1C,/,/,/,/,54.8*
Cc1ccc(-c2nnc(Cc3ccc([N+](=O)[O-])cc3)o2)cc1,?,7.0,0.0,93.7*,-4.7

# Screens as filed in PubChem.
